Assay type in all cases: functional
For experiment [1], the system named is Plasmodium falciparum. Nature of the experiment: GSK_TCMDC: Inhibition of Plasmodium falciparum 3D7 in whole red blood cells, using parasite LDH activity as an index of growth. Test compounds present at 2uM.
In experiment [2] the test system is Plasmodium falciparum. Nature of the experiment: GSK_TCMDC: Inhibition of Plasmodium falciparum Dd2 in whole red blood cells, using parasite LDH activity as an index of growth. Test compounds present at 2uM.
In experiment [3] the test system is HepG2. As to the kind of experiment: GSK_TCMDC: Percent inhibition of human HepG2 cell line. Test compounds present at 10uM.

Each structure is given as a SMILES string.

As a reminder, the Inhibition is the share of the control response that was lost under treatment. Low readings indicate a weak effect, high ones a strong effect. `CCN(CC)CCON=Cc1cc(C)c2[nH]c3ccc(OCc4ccccc4)cc3c2c1C`: the Inhibition was 98% in experiment [1], 29% in experiment [2] and 29% in experiment [3].
In the case of `CC(=O)Nc1ccc(C(=O)Nc2cccc(-c3ccc(-c4nc5cc(C(F)(F)F)ccc5[nH]4)s3)c2)cn1`, the Inhibition in experiment [1] stood at 100%; in experiment [2] it was 98%; in experiment [3] it was 42%.
On the same counts, the results for `O=C(NCCCNc1ccnc2cc(Cl)ccc12)c1ccccc1F` are 100%, 97% and 18%.
`COc1ccc(-c2cccc(CNC3CCN(C)CC3)c2)cc1S(=O)(=O)NCc1ccccc1.O=C(O)C(F)(F)F`: the values for the Inhibition in experiment [1], in experiment [2] and in experiment [3] were 90%, 22% and 18%, respectively.
On the same counts, the results for `CC(C)Oc1cccc(-c2ccc(C(=O)NCC3CCCN(Cc4cccc(C(F)(F)F)c4)C3)s2)c1.O=C(O)C(F)(F)F` (stereo not drawn) are 91%, 28% and 10%.
On the same counts, the results for `O=C(Cn1c(CCc2cccc(F)c2F)cc(=O)c2ccccc21)N(CCN1CCCCC1)Cc1ccc(-c2ccc(C(F)(F)F)cc2)cc1.O=C(O)C(O)C(O)C(=O)O` are 100%, 59% and 9%.
For `CN1CCCN(c2ccnc3cc4c(cc23)N(C(=O)c2ccc(C(F)(F)F)cc2)CC4)CC1.Cl` the same measures were 100%, 63% and 10%.
Regarding `CN1CCN(c2cc3c(cc2Cl)CCN3C(=O)Cc2ccc(NC(=O)Nc3cccc4ccccc34)cc2)CC1`, the values for the Inhibition in experiment [1], in experiment [2] and in experiment [3] were 92%, 18% and 12%, respectively.
For `CCc1cn2c3c(cc(C(=O)N[C@@H](Cc4ccccc4)[C@H](O)CNC(C)(C)CCCC(C)C)cc13)N(C)S(=O)(=O)C2.O=CO` the same measures were 98%, 98% and 71%.
Turning to `Cc1cc2[nH]c(-c3ccc(C(=O)NCCCN4CCN(c5cccc(Cl)c5)CC4)cc3F)nc2cc1Cl`, the Inhibition in experiment [1] amounted to 99%; in experiment [2], 79%; in experiment [3] it was 0%.
For `CCCNC(=O)C1Cc2c([nH]c3ccc(Br)cc23)C2(CCN(CCc3ccccc3)CC2)N1` (stereo not drawn) the same measures were 99%, 49% and 16%.
For `CCOc1ccc2[nH]c(C)cc(=NN=Cc3cccc(F)c3)c2c1` the same measures were 100%, 23% and 0%.
As to `COc1ccc2nccc([C@@H](O)CN3CCC(NCCOc4cccc(C(F)(F)F)c4Cl)CC3)c2c1.O=C(O)C(=O)O`, the results for the Inhibition in experiment [1], in experiment [2] and in experiment [3] were 100%, 98% and 13%, respectively.
On the same counts, the results for `Cc1ccn2c(C(=O)N3CCN(c4cccc5c4nc(-c4ccoc4)n5Cc4ccccn4)CC3)c(C)nc2c1` are 98%, 99% and 2%.
On the same counts, the results for `COCCCNC(=O)[C@H]1CNCCN1C(=O)c1ccccc1.O=C(O)C(F)(F)F` are 97%, 95% and 53%.
On the same counts, the results for `Cc1cc(=O)[nH]c2cc(Nc3ccnc(Nc4cccc(C(N)=O)c4)n3)ccc12.Cl` are 99%, 98% and 27%.
`Oc1cccc(-c2nc(-c3ccccc3)c(-c3ccc4oc5ccc(-c6[nH]c(-c7cccc(O)c7)nc6-c6ccccc6)cc5c4c3)[nH]2)c1`: the Inhibition in experiment [1] was found to be 91%; in experiment [2], 35%; in experiment [3] it was 30%.
For `Cc1cc(OCCCN2CCC(NS(=O)(=O)c3ccc(C(F)(F)F)cc3)CC2)c2ccccc2n1` the same measures were 95%, 24% and 12%.
On the same counts, the results for `c1ccc(Oc2ccc(Nc3ccnc(Nc4ccc(CN5CCOCC5)cc4)n3)cc2)cc1` are 92%, 38% and 46%.
Consider `FC(F)(F)c1ccc2[nH]c(-c3ccc(-c4cccc(CN5CCN(CCN6CCOCC6)CC5)c4)cc3)nc2c1.O=C(O)C(F)(F)F`, for which the Inhibition is given as 98% in experiment [1], 77% in experiment [2] and 47% in experiment [3].
For `COc1ccc2nccc([C@@H](O)CN3CCC(NCc4ccc5c(c4)nnn5C(C)C)CC3)c2c1.O=C(O)C(=O)O` the same measures were 100%, 40% and 15%.
As for `O=C(c1cccc(-c2cccc(-c3nc4ccccc4[nH]3)c2)c1)N1CCCCC1CN1CCC(O)C1` (stereo not drawn), the Inhibition was determined as 100% in experiment [1], 56% in experiment [2] and 66% in experiment [3].
`CCCCN(CCCC)CCNC(=O)c1cccc(NC(=O)N2CCc3cc(SC)c(C(F)(F)F)cc32)c1`: the Inhibition is 96% in experiment [1], 32% in experiment [2] and 15% in experiment [3].
For `O=C(Nc1cccc(F)c1)N(Cc1ccc(-c2ccc(CN3CCNCC3)cc2)cc1)C1CCN(Cc2ccccc2)CC1.O=C(O)C(F)(F)F` the same measures were 100%, 53% and 18%.
Regarding `O=C(/C=C/c1ccc(Cl)c(Cl)c1)NCCCCCN1CCC(NC(=O)Nc2ccc(F)c(F)c2)CC1`, the Inhibition in experiment [1] came to 99%; in experiment [2], 4%; in experiment [3] it was 24%.
For `CC(=O)c1ccc(O)c(CC(O)CO)c1` (stereo not drawn) the same measures were 100%, 0% and 3%.
On the same counts, the results for `COc1ccc(CNCc2ccc(-c3ccc(-c4nc5cc(C(F)(F)F)ccc5[nH]4)cc3)cc2)cc1.O=C(O)C(F)(F)F` are 100%, 99% and 75%.
On the same counts, the results for `O=[N+]([O-])c1cc(/C=N/Nc2nc3nonc3nc2Nc2ccc(F)cc2)c(Cl)cc1Cl` are 98%, 13% and 5%.
`Cc1c(C)c2c(c(C)c1O)CCC(C)(CCC(=O)O)O2` (stereo not drawn): the Inhibition in experiment [1] amounted to 96%; in experiment [2], 0%; in experiment [3] it was 8%.
On the same counts, the results for `Cc1nnc(NC(=O)c2cn(-c3ccccc3)nc2-c2ccccc2C)o1` are 93%, 87% and 37%.
For `CCCCCCCCCN(CCC)C(=O)[C@@H]1OC(C(=O)OC(c2ccccc2)c2ccccc2)=C[C@H](NC(=O)OC(C)(C)C)[C@H]1NC(C)=O` the same measures were 91%, 49% and 0%.

For the origin of these results see ChEMBL document CHEMBL1157539, “Thousands of chemical starting points for antimalarial lead identification” (Nature, 2010).
